AID504770: growth inhibitors of E. coli YBA685 in a screen for V. cholerae RctB (chromosome II replication) inhibitors | E. coli YBA685 rctB-dependent plasmid, OD600 growth, 3 h; active compounds read low | z-score (no concentration beside the values) | 130,000 compounds, 0.27% hits | AID 504770; in the data active means z-score below about -2, passing the limit was not always enough
Polio RdRp inh: poliovirus RNA polymerase inhibition; P03300; % elongation, % (compound at 16.7 µg/mL); poliovirus polymerase elongation, fluorescence polarization; active compounds read low; 150,000 compounds, 0.66% hits; in the data active means % elongation below about 90%
Mtb MbtI inh: MbtI salicylate synthase inhibition; purified MbtI enzyme, fluorescence intensity read-out; inhibition, % (concentration not given with the values); 100,000 compounds, 0.89% hits; AID 493033; in the data active means inhibition mostly above about 56%, no sharp cut-off; inactive means mostly below about 77%
Mtb MenB inh: inhibitors of Mycobacterium tuberculosis MenB enzyme; P9WNP5; MenB enzyme assay, absorbance read-out; inhibition, % (no concentration beside the values); 100,000 compounds, 0.43% hits; AID 540299; in the data active means inhibition above about 21%, passing the limit was not always enough
Target sequence (P9WNP5 whole entry, looked up): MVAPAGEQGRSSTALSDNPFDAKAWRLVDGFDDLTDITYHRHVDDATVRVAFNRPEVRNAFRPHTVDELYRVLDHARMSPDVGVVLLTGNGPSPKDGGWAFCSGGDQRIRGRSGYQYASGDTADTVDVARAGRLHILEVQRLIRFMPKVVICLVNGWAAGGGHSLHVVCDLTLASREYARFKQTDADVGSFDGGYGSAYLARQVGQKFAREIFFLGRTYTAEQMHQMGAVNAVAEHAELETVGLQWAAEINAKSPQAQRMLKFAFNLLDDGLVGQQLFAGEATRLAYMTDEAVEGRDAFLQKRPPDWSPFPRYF
Numbers stand for hits; 0 = inactive; - = no result shown. Hits are enriched below; roughly 1.4% of the tested compounds scored in any of these assays.

SMILES | AID504770 | Polio RdRp inh | Mtb MbtI inh | Mtb MenB inh
COC(=O)c1nnn(-c2nonc2N)c1CSC#N | 0 | 0 | 74 | 0
Cc1nc(C)c(/C(O)=C/c2nc3cc(Cl)ccc3oc2=O)o1 | 0 | 0 | 0 | 0
FC(F)Oc1ccc(NC(=S)NNc2nc3ccccc3[nH]2)cc1 | 0 | 44.0 | 0 | 0
O=C(CC(NCCN1CCOCC1)C(=O)O)Nc1ccc2ccccc2c1 (stereo not drawn) | 0 | 0 | 0 | 0
CC(C)(C)/C(O)=C/c1nc2ccccc2oc1=O | 0 | 0 | 0 | 64
NN(CCC(=O)NC1CCCCC1)C1=NS(=O)(=O)c2ccccc21 | 0 | 0 | - | 0
Cc1n[nH]c(=O)nc1NCC1CCCO1 (stereo not drawn) | 0 | - | - | -
CC1CCN(C(=O)COC(=O)c2ccc(-c3ccccc3)cc2)CC1 | 0 | 0 | 0 | -
CCOc1ccc(NC2=CC(=O)CCC2)cc1 | 0 | 0 | 0 | 0
CN1C(=O)C2C=CC=CC2NC1=S (stereo not drawn) | 0 | 87 | 0 | 0
CCOc1ccc(/C=C/C(=O)Nc2sc3c(c2C(=O)OC)C(C(=O)OC)CC3)cc1 (stereo not drawn) | - | 79.0 | - | -
N#CSCC(=O)N1c2ccccc2CCc2ccccc21 | 0 | 0 | 0 | 33
O=c1cc(CSc2ccc(Cl)cc2)nc2sccn12 | 0 | - | - | -
N=C1/C(=C2\NC(c3ccc(Br)cc3)=CS2)CC(=O)N1C1CC1 | 0 | 0 | 91 | 0
CN(C)C(=O)C(OC(=O)c1ccc(Cl)c(N)c1)c1ccccc1 (stereo not drawn) | 0 | 0 | 0 | 0
O=C1NC(=O)N(c2ccccc2)C(=O)/C1=C/c1ccccc1 | 0 | 0 | 0 | 0
CC(=O)[O][Hg][c]1ccccc1 | -5.2 | 0 | 0 | 0
O=C(COC(=O)C1CC1)Nc1cc(Cl)cc(Cl)c1 | 0 | 0 | 0 | -
C=CCNC(=S)Nc1ccc(C)cc1 | 0 | 0 | 0 | 0
CN(C)S(=O)(=O)c1ccc(-c2csc(=Nc3ccccc3)n2CCN2CCOCC2)cc1 | 0 | 0 | 0 | 0
Cn1nc(-c2ccccn2)sc1=S | 0 | 0 | 0 | 0
CCOc1ccc(NC(=O)N2CCC(CN3CCC(C)CC3)CC2)cc1 | - | 0 | - | -
N#CC(C#N)=C/C=C(\Sc1nnnn1-c1ccccc1)c1ccccc1 | 0 | 0 | 84 | 0
Clc1ccc2c(c1)CCN2 | 0 | 0 | 0 | 36.3
CN(C)C(=S)SSC(=S)N(C)C | 0 | 0 | 87 | 0
SMILES | AID504770 | Polio RdRp inh | Mtb MbtI inh | Mtb MenB inh
O=C(c1ccc(Cl)cc1Cl)N1CCCC1c1ccc(F)cc1 (stereo not drawn) | 0 | - | - | -
CC(C)Cn1cc(NC(=O)NCc2cccc(Cl)c2)c2ccccc2c1=O | - | 58 | - | -
C=CCN(CC=C)Cn1[nH]c(-c2cccs2)nc1=S | 0 | 0 | 96 | 0
CCOC(=O)c1c(-c2cccs2)csc1NC(=O)COC(=O)c1cc2c(s1)CCC2 | 0 | 0 | 0 | 0
COc1cc(-c2nnc(SCc3nc4ccccc4s3)o2)cc(OC)c1OC | 0 | 0 | 0 | 0
CCC(=O)Nc1nnc(CC(=O)N/N=C/c2ccc(O)cc2)s1 | 0 | 0 | 0 | 0
CCn1c(C(C)Oc2ccc(Cl)cc2)n[nH]c1=S (stereo not drawn) | 0 | 0 | 88.8 | 0
O=c1[nH]snc1N1CCCCC1 | 0 | 64 | 0 | 0
COCCCNC(=O)c1cc2c(-c3cccc(OC)c3)nn(C)c2s1 | - | 0 | - | -
Cc1nc(CSc2n[nH]c(C(C)(C)C)n2)cs1 | 0 | 0 | 0 | 0
CCOC(=O)[C@@H]1CSC(c2ccc(OC)c(OC)c2)N1 (stereo partly drawn) | 0 | 0 | - | 0
CCOC(=O)c1c(C)c(C(=O)N2CCCC2)c(C)n1CC | 0 | 0 | 0 | 0
O=C(O)C1CC(c2ccc(F)cc2)=NO1 (stereo not drawn) | 0 | 84 | - | 0
O=C(O)CO/N=C/c1ccccc1 | 0 | 0 | 0 | 0
Brc1ccc(-c2csc(NN=C3CCCC3)n2)cc1 | 0 | 0 | 80 | 0
CC(C)NC(=O)CCc1nc(-c2ccc(Cl)cc2)no1 | 0 | 0 | 0 | 0
Cc1cc(P(=N)(N2CCOCC2)N2CCOCC2)c(C)n1-c1ccc(I)cc1 | 0 | 0 | 0 | 0
COC(=O)c1c(-c2cccs2)csc1NC(=O)COc1ccc(C(C)C)cc1 | - | 70.0 | - | -
CC(C)C1Cc2c(sc3nc(SCC(=O)O)n(-c4ccccc4)c(=O)c23)CO1 (stereo not drawn) | 0 | - | - | -
NNC(=O)CSc1c(-c2cccs2)[nH]c2ccccc12 | 0 | 0 | 0 | 37.7
Cc1ccc(CC(=O)Nc2ccc3c(c2)N(C)C(=O)c2ccccc2S3)cc1 | - | 70.0 | - | -
CC1(C)CC(=O)C2=C(C1)N=C1c3ccccc3C(=O)C1C2c1ccc(O)c(O)c1 (stereo not drawn) | 0 | - | 85 | -
COc1ccc(Cn2c(=O)[nH]c3cc(C(=O)N4CCN(c5cccc(OC)c5)CC4)ccc3c2=O)cc1 | - | 73.0 | - | -
COc1ccccc1C(=O)NCC(=O)O | 0 | 0 | 0 | 34.7
CN(C)CCCNCc1cccn1C | 0 | 85 | 0 | 0
SMILES | AID504770 | Polio RdRp inh | Mtb MbtI inh | Mtb MenB inh
CC1CN(C(=S)c2ccccc2)CC(C)O1 (stereo not drawn) | 0 | 0 | 67.7 | 0
CC1CCc2cc(F)cc3c(=O)c(C(=O)O)cn1c23 (stereo not drawn) | -3.4 | 0 | 0 | 0
CCN(CC)C(=O)NC1CCCCCC1 | 0 | 0 | 0 | 0
NNc1nnc(-c2ccccc2)c(-c2ccccc2)n1 | 0 | 0 | 73 | 0
Cc1ccc(C(=O)CC(NCCN2CCOCC2)C(=O)O)cc1 (stereo not drawn) | 0 | 0 | - | 33
O=C1Cc2ccccc2C(=O)N1Cc1ccco1 | 0 | 76 | 0 | -
S=C(NC1CCCCC1)C(=S)NC1CCCCC1 | 0 | 82 | 0 | 0
COC(=O)c1ccc2c(c1)nc1n2CCCC1 | 0 | 0 | 0 | 0
Oc1c(C(c2ccc(F)cc2)N2CCCC2)ccc2cccnc12 (stereo not drawn) | 0 | - | - | -
Nc1nc2ccccc2n1Cc1ccc(Cl)c(Cl)c1 | -4.2 | 0 | - | 0
CCOC(=O)CC(NC(=O)N1CCC(CN2CCC(C)CC2)CC1)c1ccccc1 (stereo not drawn) | - | 49 | - | -
COc1ccccc1-c1nnc(SCC(=O)c2ccc(F)cc2)n1-c1ccccc1 | - | 83.0 | - | -
CCCc1cc(=O)oc2cc(O)cc(O)c12 | 0 | - | - | -
CC(C)Nc1nc(NC(C)C)nc(C(N)=O)n1 | 0 | 0 | 0 | 35.5
CC1SC2=NNC(c3ccc(Cl)cc3)=CN2C1=O (stereo not drawn) | 0 | 0 | - | 0
O=C(CNc1ccccc1Cl)N/N=C1\CCCc2ccccc21 | 0 | 0 | 0 | 39.0
N#Cc1c(Nc2ccccc2)s[nH]c1=O | -2.6 | 0 | 0 | 0
CCc1nnc(SCC(=O)N(CC)c2ccccc2)c2cc3oc(C)cc3n12 | - | 0 | - | -
CC(C)OCC(O)CN (stereo not drawn) | 0 | 0 | 0 | 32
O=C(CN(Cc1ccccc1)C(=O)Cn1nnc(-c2ccc(F)cc2)n1)NC1CCCC1 | 0 | 0 | 0 | 0

Bioassay records deposited in PubChem BioAssay by ICCB-Longwood Screening Facility, Harvard Medical School.
